Molecules are shown by their SMILES. The source made the active and inactive calls. The calls were made as follows: active = hit-call score of the fitted dose curve at least 0.9, where 1 is the maximum; inactive = score below 0.9.

Read-out in assay [1]: Tissue Factor, F3 (gene 2152)
Description: BSK_CASM3C_TissueFactor: BioMAP Diversity Plus: CASM3C Assay for Tissue Factor Biomarker Activity (AID 2283052).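 Also: cell surface tissue factor protein level read by ELISA.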 As to conditions: primary human coronary artery smooth muscle cells; actives raise or lower the signal.

Read-out in assay [2]: Interferon-gamma inducible Protein 10 (IP10), CXCL10 (gene 3627)
Nature of the assay: BSK_hDFCGF_IP10: BioMAP Diversity Plus: hDFCGF Assay for Interferon-gamma inducible Protein 10 (IP10) Biomarker Activity (AID 2283053). As to conditions: primary human foreskin fibroblasts; actives raise or lower the signal. In a few lines:
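Human foreskin fibroblast primary cells (hDFCGF system) were dosed with chemical and assayed at 24 h; IP-10 measured by ELISA. Activity fitted bidirectionally relative to DMSO negative control as baseline.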

Read-out in assay [3]: Urokinase-type plasminogen activator receptor (uPAR), PLAUR (gene 5329)
Nature of the assay: BSK_CASM3C_uPAR: BioMAP Diversity Plus: CASM3C Assay for Urokinase-type plasminogen activator receptor (uPAR) Biomarker Activity (AID 2283054).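 Also: cell-surface uPAR protein level quantified by ELISA.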 Conditions: primary human coronary artery smooth muscle cells; actives raise or lower the signal.

Read-out in assay [4]: Vascular cell adhesion molecule 1 (VCAM1), VCAM1 (gene 7412)
Nature of the assay: BSK_CASM3C_VCAM1: BioMAP Diversity Plus: CASM3C Assay for Vascular cell adhesion molecule 1 (VCAM1) Biomarker Activity (AID 2283055).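 Also: VCAM-1 protein level quantified by ELISA on the cells.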 As to conditions: primary human coronary artery smooth muscle cells; actives raise or lower the signal.

Read-out in assay [5]: Collagen III, COL3A1 (gene 1281)
Nature of the assay: BSK_hDFCGF_CollagenIII: BioMAP Diversity Plus: hDFCGF Assay for Collagen III Biomarker Activity (AID 2283056). As to conditions: primary human foreskin fibroblasts; actives raise or lower the signal. The procedure, abridged: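 hDFCGF primary human dermal fibroblasts; 24 h chemical exposure; collagen III by ELISA; bidirectional curve fit vs DMSO baseline (gain or loss of signal).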

Read-out in assay [6]: Epidermal growth factor receptor (EGFR), EGFR (gene 1956)
Nature of the assay: BSK_hDFCGF_EGFR: BioMAP Diversity Plus: hDFCGF Assay for Epidermal growth factor receptor (EGFR) Biomarker Activity (AID 2283057). Conditions: primary human foreskin fibroblasts; actives raise or lower the signal. In a few lines:
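Primary human foreskin fibroblasts were exposed to compound for 24 h, after which cell-surface EGFR was quantified by ELISA. Activity was fitted bidirectionally against the DMSO negative control as baseline.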

Read-out in assay [7]: Interleukin-8 (IL8), CXCL8 (gene 3576)
Description: BSK_hDFCGF_IL8: BioMAP Diversity Plus: hDFCGF Assay for Interleukin-8 (IL8) Biomarker Activity (AID 2283058). As to conditions: primary human foreskin fibroblasts; actives raise or lower the signal. In a few lines:
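ELISA read-out of IL-8 from primary human foreskin fibroblast cultures taken 24 h after dosing; values are bidirectional fits relative to DMSO vehicle.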

Assay [8] in a line: BSK_hDFCGF_Proliferation: Cell Proliferation Assessment in the BioMAP Diversity Plus: hDFCGF Assay (AID 2283059).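 Also: curves fitted for both rise and fall of signal versus DMSO baseline.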 Conditions: primary human foreskin fibroblasts. The procedure, abridged:
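Primary human foreskin fibroblasts, sub-confluent; […]; 10% TCA fix, 0.1% SRB stain, A560 total protein. Gain/loss fitted bidirectionally vs DMSO control.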

Read-out in assay [9]: Macrophage colony-stimulating factor (MCSF), CSF1 (gene 1435)
Nature of the assay: BSK_hDFCGF_MCSF: BioMAP Diversity Plus: hDFCGF Assay for Macrophage colony-stimulating factor (MCSF) Biomarker Activity (AID 2283060). As to conditions: primary human foreskin fibroblasts; actives raise or lower the signal. In a few lines:
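ELISA read-out of M-CSF in human dermal foreskin fibroblast cultures, 24 h after chemical dosing; gain or loss of signal fitted bidirectionally relative to DMSO baseline.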

Assay [10] is described as follows: BSK_hDFCGF_SRB: Viability Assessment in the BioMAP Diversity Plus: hDFCGF Assay (AID 2283061).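 Also: cells exposed to compound for 24 h before the read.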 Conditions: primary human foreskin fibroblasts. In a few lines:
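Primary human foreskin fibroblasts; 24 h post-dose; fixed 10% TCA, stained 0.1% SRB, A560 read; total protein as overt cytotoxicity measure; curves fit bidirectionally vs DMSO control.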

Read-out in assay [11]: Monokine induced gamma interferon (MIG), CXCL9 (gene 4283)
Description: BSK_hDFCGF_MIG: BioMAP Diversity Plus: hDFCGF Assay for Monokine induced gamma interferon (MIG) Biomarker Activity (AID 2283063). As to conditions: primary human foreskin fibroblasts; actives raise or lower the signal. The procedure, abridged:
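Fibroblasts (human foreskin, primary) dosed, 24 h, MIG by ELISA; fit bidirectional vs DMSO.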

Read-out in assay [12]: Matrix Metallopeptidase 1 (MMP1), MMP1 (gene 4312)
Description: BSK_hDFCGF_MMP1: BioMAP Diversity Plus: hDFCGF Assay for Matrix Metallopeptidase 1 (MMP1) Biomarker Activity (AID 2283064). Conditions: primary human foreskin fibroblasts; actives raise or lower the signal. The procedure, abridged: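 Primary human foreskin fibroblasts exposed to chemicals for 24 h; MMP1 measured by ELISA. Cytotoxicity tracked by SRB staining in parallel cultures; bidirectional fit relative to DMSO.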

Read-out in assay [13]: Vascular cell adhesion molecule 1 (VCAM1), VCAM1 (gene 7412)
Description: BSK_hDFCGF_VCAM1: BioMAP Diversity Plus: hDFCGF Assay for Vascular cell adhesion molecule 1 (VCAM1) Biomarker Activity (AID 2283065).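 As to AC50: VCAM-1 protein level quantified by ELISA after 24 h chemical exposure.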 As to conditions: primary human foreskin fibroblasts; actives raise or lower the signal. In a few lines:
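ELISA read-out of VCAM-1 on human skin fibroblasts, 24 h post-dose; gain or loss of signal fitted bidirectionally against DMSO baseline.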

Read-out in assay [14]: Plasminogen activator inhibitor-1 (PAI1), SERPINE1 (gene 5054)
Description: BSK_hDFCGF_PAI1: BioMAP Diversity Plus: hDFCGF Assay for Plasminogen activator inhibitor-1 (PAI1) Biomarker Activity (AID 2283066). Conditions: primary human foreskin fibroblasts; actives raise or lower the signal. In a few lines: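 Human foreskin fibroblasts in the hDFCGF system were dosed with compound for 24 h; PAI-1 was quantified by ELISA. Bidirectional curve fitting used DMSO as negative control and baseline.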

Read-out in assay [15]: Intercellular Adhesion Molecule 1 (ICAM1), ICAM1 (gene 3383)
Description: BSK_KF3CT_ICAM1: BioMAP Diversity Plus: KF3CT Assay for Intercellular Adhesion Molecule 1 (ICAM1) Biomarker Activity (AID 2283067). Conditions: primary human keratinocytes with fibroblasts; actives raise or lower the signal. In a few lines:
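ELISA readout of ICAM-1; KF3CT human skin co-culture (keratinocytes + foreskin fibroblasts), 24 h post-dose; gain/loss fit vs DMSO baseline.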

Read-out in assay [16]: Interferon-gamma inducible Protein 10 (IP10), CXCL10 (gene 3627)
Description: BSK_KF3CT_IP10: BioMAP Diversity Plus: KF3CT Assay for Interferon-gamma inducible Protein 10 (IP10) Biomarker Activity (AID 2283068). As to conditions: primary human keratinocytes with fibroblasts; actives raise or lower the signal. The procedure, abridged: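 In a primary skin co-culture of keratinocytes and fibroblasts, IP-10 is quantified by ELISA at 24 h after dosing. SRB staining of parallel wells monitors overt toxicity. Curves are fitted both directions against DMSO.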

Assay [17] can be described thus: BSK_KF3CT_SRB: Viability Assessment in the BioMAP Diversity Plus: KF3CT Assay (AID 2283069).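 Also: total protein by sulforhodamine B staining as a cytotoxicity measure; read 24 h after compound addition.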 As to conditions: primary human keratinocytes with fibroblasts. The procedure, abridged: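 Human keratinocyte and foreskin fibroblast co-culture exposed to chemical for 24 h. Total protein measured in parallel cultures by 0.1% sulforhodamine B staining after 10% TCA fixation, read at 560 nm; bidirectional fit relative to DMSO.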

Read-out in assay [18]: Interleukin-1 alpha (IL1a), IL1A (gene 3552)
Nature of the assay: BSK_KF3CT_IL1a: BioMAP Diversity Plus: KF3CT Assay for Interleukin-1 alpha (IL1a) Biomarker Activity (AID 2283070). Conditions: primary human keratinocytes with fibroblasts; actives raise or lower the signal. In a few lines: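 Primary human keratinocyte plus foreskin fibroblast co-culture, dosed and measured at 24 h in 96-well plates. IL-1a level quantified by ELISA; bidirectional fit relative to DMSO.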

Read-out in assay [19]: TIMP metallopeptidase inhibitor 2 (TIMP2), TIMP2 (gene 7077)
Nature of the assay: BSK_KF3CT_TIMP2: BioMAP Diversity Plus: KF3CT Assay for TIMP metallopeptidase inhibitor 2 (TIMP2) Biomarker Activity (AID 2283071). Conditions: primary human keratinocytes with fibroblasts; actives raise or lower the signal. The procedure, abridged:
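Human primary keratinocyte/foreskin fibroblast co-culture dosed with chemical and sampled at 24 h. TIMP-2 levels quantified by ELISA; bidirectional fitting against DMSO negative control as baseline.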

As a reminder, the AC50 is the midpoint of the concentration-response curve, whichever way the signal moves. As to `CCCCCCCCCCCCc1ccccc1S(=O)(=O)O`, the outcome in [1], in assay [3] and in [6] was inactive. Besides, the concentration at half-maximal activity (AC50) in assay [2] is 10.6 µM (active); in [4], 11.2 µM (active); in assay [5], 8.62 µM (active); in assay [7] it was 13.5 µM (active); in assay [8], 9.26 µM (active); in assay [9], 11.4 µM (active). The AC50 in assay [10] is 6.52 µM (active); in [11] it was 11.7 µM (active); in assay [12] it was 7.55 µM (active); in assay [13] it was 11.6 µM (active); in assay [14], 6.87 µM (active); in assay [15] it was 31.5 µM (active). In addition, the concentration at half-maximal activity (AC50) was 13 µM (active) in [16], 12.8 µM (active) in [17], 29.9 µM (active) in assay [18] and 13.3 µM (active) in assay [19].
Regarding `CCOC(=O)CC(O)(CC(=O)OCC)C(=O)OCC`, the outcome in [1], in assay [2], in [3], in assay [4], in [5] and in [6] was inactive. Moreover, the result in [7], in [8], in assay [9], in assay [10], in [11] and in assay [12] was inactive. Further, the outcome in [13], in assay [14], in assay [15], in [16], in [17] and in assay [18] was inactive. The result in [19] was inactive.
For `CC(C)(C)c1ccc(O)c(C(C)(C)C)c1`, the concentration at half-maximal activity (AC50) in assay [1] is 20 µM (active); in assay [2], 10.1 µM (active); in [3], 7.58 µM (active); in assay [4] it was 29.1 µM (active); in assay [5], 8.81 µM (active); in [6], 13.2 µM (active). Further, the half-maximal activity concentration (AC50) in assay [7] is 12.5 µM (active); in assay [8], 11.4 µM (active); in [9] it was 8.8 µM (active); in [10], 11.9 µM (active); in [11], 11.7 µM (active); in assay [13], 9.1 µM (active). The AC50 was 10.3 µM (active) in [14]; 14.6 µM (active) in [15]; 14.2 µM (active) in assay [16]; 8.27 µM (active) in [17]; 9.23 µM (active) in assay [18]; 12 µM (active) in [19].
Turning to `COCC(C)O` (centres undefined), the result in [1], in [2], in assay [3], in [4], in assay [5] and in assay [6] was inactive. Further, the result in assay [7], in [8], in [9], in [10], in [11] and in [13] was inactive. Also, the outcome in assay [14], in assay [15], in assay [16], in assay [17], in [18] and in [19] was inactive.
On to `O=[N+]([O-])c1ccc(O)cc1`, for which the result in assay [1], in assay [2], in assay [3], in assay [4], in assay [5] and in assay [6] was inactive. In addition, the outcome in assay [7], in [8], in assay [9], in [10], in assay [11] and in [12] was inactive. Moreover, the result in [13], in assay [14], in [15], in [16], in assay [17] and in [18] was inactive. In addition, in [19], the result was inactive.
For the compound `CCC(=C(c1ccc(O)cc1)c1ccc(OCCN(C)C)cc1)c1ccccc1`, the concentration at half-maximal activity (AC50) in assay [1] is 15.8 µM (active); in assay [2] it was 10.5 µM (active); in [3] it was 20.3 µM (active); in [4], 22.3 µM (active); in assay [5], 7.58 µM (active); in assay [7], 12.8 µM (active). For the same compound, the half-maximal activity concentration (AC50) is 4.77 µM (active) in [8]; 10.2 µM (active) in assay [9]; 10.7 µM (active) in [10]; 13.7 µM (active) in assay [11]; 10.7 µM (active) in assay [13]; 7.53 µM (active) in assay [14]. Further, the AC50 in assay [15] is 12.3 µM (active); in assay [16] it was 10.4 µM (active); in assay [17], 8.81 µM (active); in assay [18] it was 9.91 µM (active); in assay [19] it was 10.5 µM (active). The result in [6] was inactive.
`COc1ccc([N+](=O)[O-])cc1N`: the outcome in assay [1], in [2], in [3], in assay [4], in assay [5] and in assay [6] was inactive. In addition, the result in assay [7], in assay [8], in [9], in assay [10], in assay [11] and in [13] was inactive. Also, the outcome in [14], in assay [15], in assay [16], in assay [17], in assay [18] and in assay [19] was inactive.

The record behind these values is PubChem BioAssay (EPA / NIEHS).
